# Inconclusive results are not listed. Activity calls are given as the source filed them. Rule as the data show it, unless noted: active = inhibition above about 80%; inactive = the rest.
# What was measured:
# [1] = growth inhibition of DIPG glioma cells, dose response, cell-based, SU-DIPG-XIII, MIPE5.0, CellTiter-Glo, qHTS (AID 1347064; cut-off not given, nearly all actives have AC50 up to about 23 µM;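 also: cells exposed to compound for 48 hours before the viability read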); details: SU-DIPG-XIII viability, CellTiter-Glo ATP luminescence
# [2] = viability loss in pontine glioma line – cell-based, SU-DIPG-XXV, MIPE5.0, CellTiter-Glo, qHTS, dose response (AID 1347065; cut-off not given, nearly all actives have AC50 up to about 26 µM;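 also: cells exposed to compound for 48 hours before ATP readout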); details: CellTiter-Glo ATP luminescence
# [3] = JHH-DIPG-1 glioma cell viability, MIPE5.0 library, CellTiter-Glo luminescence, qHTS (AID 1347067; cut-off not given, nearly all actives have AC50 up to about 26 µM;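 also: cells exposed to compound for 48 hours before readout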); details: JHH-DIPG-1 glioma viability, CellTiter-Glo ATP luminescence
# [4] = SU-DIPG-XXV glioma cell viability, MIPE5.0 library, qHTS (AID 1347068; cut-off not given, nearly all actives have IC50 up to about 30 µM;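 also: cells exposed to compound for 48 hours before viability readout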)
# [5] = LFS_MB_P medulloblastoma growth inhibition, cell-based, chromothripsis tumors, cisplatin or BGB combos (AID 1671449); details: LFS_MB_P medulloblastoma cells;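 also: cells exposed for 96 hours; 0% = vehicle DMSO and 100% = killing by high DMSO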
# [6] = HDN33 neuroblastoma growth inhibition, cell-based, chromothripsis tumors, cisplatin or BGB combos (AID 1671450); details: HDN33 neuroblastoma cells, stronger effect = higher value;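 also: cells exposed to compound for four days; 0% = vehicle DMSO and 100% = cell killing by high DMSO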
# [7] = ICB984 medulloblastoma cell growth inhibition, synergistic combos for chromothripsis tumors, cisplatin or BGB combos (AID 1671451; call rule not given here;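 also: cells exposed for 96 hours before readout; 0% = vehicle DMSO and 100% = killing by high DMSO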); details: ICB984 medulloblastoma cells, drug combinations, stronger effect = higher value
# [8] = LFS_MB_1R medulloblastoma cell growth inhibition, synergistic combos for chromothripsis tumors, cisplatin or BGB combos (AID 1671452); details: LFS_MB_1R medulloblastoma cells, stronger effect = higher value;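 also: cells exposed for 96 hours before readout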
# [9] = HTB85 osteosarcoma cell growth inhibition, synergistic combos for chromothripsis tumors, BGB or cisplatin IC20 combos (AID 1671453); details: HTB85 osteosarcoma cells, drug combinations, stronger effect = higher value;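 also: cells exposed for 96 hours before readout; 0% = vehicle DMSO and 100% = high DMSO killing control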
# [10] = CRL2098 osteosarcoma cell growth inhibition, synergistic combos for chromothripsis tumors, BGB or cisplatin IC20 combos (AID 1671454); details: CRL2098 osteosarcoma cells, drug combinations, stronger effect = higher value;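 also: cells exposed for 96 h before readout; 0% = vehicle DMSO and 100% = killing by high DMSO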
# [11] = HD-MB03 medulloblastoma cell growth inhibition, synergistic combos for chromothripsis tumors, BGB or cisplatin IC20 combos (AID 1671455; in the data active = inhibition above about 83%;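 also: 0% = vehicle DMSO and 100% = high DMSO as cytotoxic control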); details: HD-MB03 medulloblastoma cells, stronger effect = higher value
# [12] = UWB1.289 ovarian carcinoma cell growth inhibition, synergistic combos for chromothripsis tumors, BGB or cisplatin combos (AID 1671456); details: UWB1.289 ovarian carcinoma cells, stronger effect = higher value;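 also: cells exposed to compound for four days; 0% = vehicle DMSO and 100% = killing by high DMSO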
# [13] = LFS_MB_2R medulloblastoma cell growth inhibition, synergistic combos for chromothripsis tumors, cisplatin combos (AID 1671457); details: LFS_MB_2R medulloblastoma cells, stronger effect = higher value;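 also: cells exposed to compound for four days before readout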
# [14] = MDA-MB-436 breast carcinoma cell growth inhibition, synergistic combos for chromothripsis tumors, BGB or cisplatin combos (AID 1671458; call rule not given here;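 also: cells exposed for 96 hours; 0% = vehicle DMSO and 100% = killing by high DMSO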); details: MDA-MB-436 breast carcinoma growth inhibition, drug combinations, stronger effect = higher value
# [15] = UWB1.289_BRCA1 ovarian cancer growth, cell-based, BGB or cisplatin combinations (AID 1671459); details: UWB1.289 BRCA1 ovarian carcinoma, drug combinations, stronger effect = higher value
# [16] = human astrocyte viability loss, single and combined drugs, cytotoxicity control for chromothriptic childhood tumor combination screen, cell-based, BGB or cisplatin IC20 combos (AID 1671460); details: Human astrocytes, drug combinations, stronger effect = higher value;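 also: cells exposed to compounds for 96 hours before viability readout; 0% = vehicle and 100% = killing control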
# [17] = growth inhibition of BT084 medulloblastoma cells, cell-based, ICGC_MB145, cisplatin and BGB IC40 combos (AID 1671461); details: drug combinations, stronger effect = higher value;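 also: cells exposed to drugs for 96 hours; 0% = vehicle DMSO and 100% = high DMSO full killing control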
# [18] = growth inhibition of RCMB18 medulloblastoma cells, cell-based, cisplatin and BGB IC40 combos (AID 1671462); details: stronger effect = higher value;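 also: cells exposed to compound for four days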
# [19] = growth inhibition of CRL1545 osteosarcoma cells, cell-based, cisplatin and BGB IC20 combos (AID 1671464); details: stronger effect = higher value;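 also: cells exposed to compound for 96 hours before readout; 0% = vehicle DMSO and 100% = high DMSO killing control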
# [20] = measured here: combination with BGB IC40, at 0.05 µM
# [21] = measured here: with BGB IC20 combination, at 0.5 µM
# [22] = measured here: with cisplatin IC20 combination, at 0.5 µM
# [23] = measured here: combination with cisplatin, at 0.5 µM
# [24] = measured here: combination with cisplatin, at 5 µM
structure (smiles),measurement,setting,value
c1cc(Nc2cc(C3CC3)[nH]n2)nc(Nc2ccc3nc[nH]c3c2)n1,AC50,[1],0.468 µM (active)
same,AC50,[2],0.59 µM (active)
same,AC50,[3],0.742 µM (active)
same,IC50,[4],1.48 µM (active)
same,inhibition,"[5]; at 0.5 µM, stronger effect = higher value",-28.9% (inactive)
same,inhibition,"[5]; measured here: combination with BGB IC20, at 0.005 µM",-28.7%
same,inhibition,"[5]; measured here: combination with BGB IC40, at 0.005 µM",66.9%
same,inhibition,[5]; [20],3.2%
same,inhibition,"[5]; measured here: combination with cisplatin, at 0.5 µM, stronger effect = higher value",-45.7%
same,inhibition,"[5]; measured here: combination with cisplatin, at 5 µM, stronger effect = higher value",97.7%
same,inhibition,"[6]; BGB combo, at 5 µM",80.3%
same,inhibition,[6]; at 0.5 µM,13.6% (inactive)
same,inhibition,"[6]; cisplatin combo, at 5 µM",56.8%
same,inhibition,[6]; [21],15.5%
same,inhibition,[6]; [22],11.8%
same,inhibition,"[6]; single agent, at 5 µM",65%
same,inhibition,"[7]; BGB IC20 combo, at 0.005 µM",91.8%
same,inhibition,"[7]; BGB IC40 combo, at 0.005 µM",91.5%
same,inhibition,"[7]; BGB IC40 combo, at 0.05 µM",101%
same,inhibition,[7]; at 0.5 µM,-13.7% (inactive)
same,inhibition,"[7]; cisplatin combo, at 0.05 µM",102%
same,inhibition,"[7]; cisplatin combo, at 0.5 µM",-28%
same,inhibition,"[7]; cisplatin combo, at 5 µM",-12.8%
same,inhibition,"[7]; measured here: 5 uM single agent, at 5 µM",-7.27%
same,inhibition,[8]; at 0.5 µM,96.2% (active)
same,inhibition,[8]; [20],10.7%
same,inhibition,[8]; [23],97.7%
same,inhibition,[8]; [24],98.3%
same,inhibition,[9]; at 0.5 µM,92.1% (active)
same,inhibition,"[9]; measured here: with BGB IC20, at 0.5 µM",97.4%
same,inhibition,"[9]; measured here: with BGB IC20, at 5 µM",98.4%
same,inhibition,"[9]; measured here: with cisplatin IC20, at 0.5 µM",83.5%
same,inhibition,"[9]; measured here: with cisplatin IC20, at 5 µM",99.3%
same,inhibition,"[9]; single agent, at 5 µM",99.5%
same,inhibition,[10]; at 0.5 µM,28.9% (inactive)
same,inhibition,"[10]; measured here: combination with BGB at IC20, at 0.5 µM",57.3%
same,inhibition,"[10]; measured here: combination with cisplatin at IC20, at 0.5 µM",27.4%
same,inhibition,[11]; at 0.5 µM,31.9% (inactive)
same,inhibition,"[11]; measured here: combo with BGB at IC20, at 0.5 µM",43.7%
same,inhibition,"[11]; measured here: combo with cisplatin at IC20, at 0.5 µM",6.87%
same,inhibition,[12]; at 0.5 µM,67.4% (inactive)
same,inhibition,"[12]; measured here: inhibition with BGB combination, at 0.05 µM",37.1%
same,inhibition,"[12]; measured here: inhibition with cisplatin combination, at 0.05 µM",-9.86%
same,inhibition,[13]; at 0.5 µM,80.7% (active)
same,inhibition,[13]; [23],87.3%
same,inhibition,[13]; [24],91.1%
same,inhibition,[14]; at 0.5 µM,23.1% (inactive)
same,inhibition,"[14]; measured here: BGB combination, at 0.5 µM",22.4%
same,inhibition,"[14]; measured here: BGB combination, at 5 µM",75.1%
same,inhibition,"[14]; measured here: cisplatin combination, at 0.5 µM",5.08%
same,inhibition,"[14]; measured here: cisplatin combination, at 5 µM",88.8%
same,inhibition,"[15]; BGB combination, concentration series, at 5 µM",73.5%
same,inhibition,[15]; at 0.5 µM,79.3% (inactive)
same,inhibition,"[15]; cisplatin combination, concentration series, at 5 µM",72.2%
same,inhibition,[16]; at 0.5 µM,14.6% (inactive)
same,inhibition,"[16]; measured here: combo with BGB IC20, at 0.5 µM",33.6%
same,inhibition,"[16]; measured here: combo with cisplatin IC20, at 0.5 µM",-4.62%
same,inhibition,[17]; at 0.5 µM,44.8% (inactive)
same,inhibition,"[17]; cisplatin combination, at 0.5 µM",31.8%
same,inhibition,"[17]; cisplatin combination, at 5 µM",-81%
same,inhibition,"[17]; measured here: BGB IC40 combination 0.05 uM, at 0.05 µM",-10.1%
same,inhibition,"[17]; single agent, at 5 µM",22.9%
same,inhibition,[18]; at 0.5 µM,73.8% (inactive)
same,inhibition,"[18]; cisplatin combo, at 5 µM",83.5%
same,inhibition,"[18]; measured here: BGB IC40 combination, at 0.05 µM",22.4%
same,inhibition,[18]; [23],76.4%
same,inhibition,"[18]; single agent, at 5 µM",84.3%
same,inhibition,[19]; at 0.5 µM,-7.32% (inactive)
same,inhibition,[19]; [21],-9.54%
same,inhibition,[19]; [22],-7.92%
same,inhibition,"[19]; single agent, at 0.05 µM",-26.3%
same,inhibition,"[19]; single agent, at 5 µM",81.3%

# From PubChem BioAssay
